# Assay outcomes as filed in PubChem.
# A selection: hits, their analogues and other compounds. The true share with any hit is near 6.8%.
# C diff growth: C. difficile growth inhibitors, primary screen, HTS | Clostridium difficile clinical isolate growth, OD600, 24 h; active compounds read low | growth activity, negative = inhibition, % at 16 µg/mL (by protocol) | 86,000 tested, 0.25% active;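 active = mean growth activity at or below -80% and every replicate also at or below -80%; inconclusive = mean at or below -80% but some replicate above -80%; inactive = mean growth activity above -80%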;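 also: 0% = DMSO wells and -100% = levofloxacin 16 µg/mL wells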
# Pf Dd2 inh: P. falciparum Dd2 growth inhibitors, primary screen, SYBR Green fluorescence, single dose replicates. 94,000 tested, 2.3% active. 72 h; active compounds read low. activity change, % at 10 µM; in the data active = activity change below about -80%; inconclusive = no clear call, values can overlap the other calls
# T cruzi growth-1: T. cruzi intracellular proliferation inhibitors, primary screen, cell-based, beta-gal Tulahuen parasites, NIH3T3 host, luminescence. T. cruzi beta-gal in NIH3T3, GalScreen luminescence, 90 h. inhibition, % at 8.34 µM. 77,000 tested, 5.9% active. AID 624255, 2012;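 active = mean inhibition above about 93%, with at least 55% of replicates each passing it, limit read from the data, passing the limit was not always enough; inconclusive = only one of those two conditions holds; inactive = neither condition holds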
# T cruzi growth-2: T. cruzi intracellular proliferation inhibitors, confirmation, cell-based, NIH3T3 host, beta-gal parasite, luminescence, cherry-pick | shares compounds with T cruzi growth-1 | 5,600 tested, 72% active | AID 651739, 2012 | inhibition, % at 8.35 µM | T. cruzi beta-gal in NIH3T3, GalScreen luminescence, 90 h;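 active = mean replicate inhibition above about 95% and at least 55% of replicates individually reaching it, limit read from the data; inconclusive = only one of the two criteria is met; inactive = neither criterion is met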
# T cruzi growth-3: inhibitors of intracellular T. cruzi replication, confirmation, NIH3T3 host cells, beta-gal parasites, cherry-pick, set 2. shares compounds with T cruzi growth-1. T. cruzi beta-gal in NIH3T3, GalScreen luminescence, 90 h. inhibition, % at 2.09 µM. 5,600 tested, 21% active. AID 651740, 2012;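 active = mean inhibition above about 95%, with at least 55% of replicates also reaching it, limit read from the data; inconclusive = meets just one of the two conditions; inactive = meets neither condition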;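 also: plate controls were neutral control median for no effect and positive control median for full effect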
# 3T3 cytotox: cytotoxicity in mouse NIH/3T3 fibroblasts, confirmation, cytotoxicity control for T. cruzi proliferation inhibitor project, cell-based, cherry-pick, single point; shares compounds with T cruzi growth-1; cytotoxicity (signal decrease), % at 8.35 µM; 5,600 tested, 14% active; NIH/3T3 viability, CellTiter-Glo ATP luminescence, 90 h;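 active = mean signal decrease across replicates above about 35% based on untreated-well scatter, with enough replicates individually passing, limit read from the data; inconclusive = no rule stated though some were filed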;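 also: 0% = median of neutral control wells and 100% = median of positive control wells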
# 3T3 cytotox 2: NIH/3T3 fibroblast cytotoxicity, confirmation, cytotoxicity control, cell-based, cherry-pick, single point, set 2 | AID 651744, 2012 | inhibition, % at 24.9 µM | 5,600 tested, 56% active | shares compounds with T cruzi growth-1 | NIH/3T3 viability, CellTiter-Glo ATP luminescence, 90 h;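 active = mean loss of cell viability signal at or above a set limit, and enough replicates individually reaching it; inconclusive = meets only the mean limit or only the replicate share; inactive = meets neither condition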;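 also: 0% = median of neutral control wells and 100% = median of positive control wells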
# Active calls of the source: *; ? = inconclusive; · = no result given.
SMILES,C diff growth,Pf Dd2 inh,T cruzi growth-1,T cruzi growth-2,T cruzi growth-3,3T3 cytotox,3T3 cytotox 2
CC=Cc1ccc2n(c1=O)C[C@@H]1[C@@H](CO)[C@H](C(=O)OC)[C@H]2N1CC1CC1 (mixture of isomers),-5,3,4,·,·,·,·
O=C(Cc1cccnc1)N1CCCCN2[C@@H](CO)[C@H](c3ccc(/C=C/c4ccccc4)cc3)[C@@H]2C1,52,8,105*,104*,73,?,104*
COC(=O)[C@H]1[C@H](CO)[C@H]2Cn3c(ccc(-c4cncnc4)c3=O)[C@@H]1N2S(=O)(=O)c1ccccc1C,1,-14,61,·,·,·,·
COC(=O)C[C@@H]1CC[C@@H]2NC[C@H](O)COC[C@H]2O1,8,8,50,·,·,·,·
C/C=C/c1ccc([C@@H]2[C@@H](CO)N3CCCCN(C(=O)Cc4cccnc4)C[C@H]23)cc1,-3,16,52,·,·,·,·
N#Cc1cccc(-c2ccc([C@H]3[C@@H](CO)N4CCCCN(C(=O)Cc5ccncc5)C[C@H]34)cc2)c1,2,-24,81,·,·,·,·
CN1[C@@H](CO)[C@@H]2c3ccccc3NC[C@@H]21,3,-69,-41,·,·,·,·
O=C(Cc1cccnc1)N1CCCCN2[C@H](C1)[C@@H](c1ccc(C#CC3CCCC3)cc1)[C@@H]2CO,-6,-28,102*,107*,32,25,104*
O=C(Cc1cccnc1)N1CCCCN2[C@H](CO)[C@H](c3ccc(C#CC4CCCC4)cc3)[C@@H]2C1,-19,2,111*,89,44,34,78*
N#Cc1cccc(-c2ccc([C@H]3[C@@H](CO)N4CCCCN(C(=O)Cc5ccncc5)C[C@@H]34)cc2)c1,2,10,102*,78,-15,-17,4
N#Cc1cccc(-c2ccc([C@@H]3[C@H](CO)N4CCCCN(C(=O)Cc5ccncc5)C[C@@H]34)cc2)c1,-7,-42,92,·,·,·,·
O=C(Cc1cccnc1)N1CCCCN2[C@H](C1)[C@H](c1ccc(/C=C/c3ccccc3)cc1)[C@@H]2CO,-6,-10,94,·,·,·,·
CCCC#Cc1ccc([C@H]2[C@H]3CN(C(=O)Cc4ccccn4)CCCCN3[C@H]2CO)cc1,-1,-10,119*,90,41,-3,23
COC(=O)[C@@H]1[C@@H](CO)[C@@H]2Cn3c(ccc(/C=C/c4ccccc4)c3=O)[C@H]1N2C(=O)C1CCC1,4,1,20,·,·,·,·
CC(C)NC(=O)N1[C@@H]2Cn3c(ccc(-c4cccc(C(=O)N(C)C)c4)c3=O)[C@H]1[C@@H](C(=O)O)[C@@H]2CO,-5,·,-271,·,·,·,·
CN1CCN(C(=O)CN=[N+]=[N-])CC1,-7,·,·,·,·,·,·
CCCC#Cc1ccc([C@@H]2[C@@H](CO)N3CCCCN(C(=O)Cc4ccccn4)C[C@H]23)cc1,1,-16,86,·,·,·,·
CCCC#Cc1ccc([C@@H]2[C@@H](CO)N3CCCCN(C(=O)Cc4ccccn4)C[C@@H]23)cc1,-5,-55,110*,?,57,22,13
O=C(O)[C@H]1[C@H](CO)[C@H]2Cn3c(ccc(-c4ccncc4)c3=O)[C@@H]1N2C(=O)C1CC1,·,·,40,·,·,·,·
N#Cc1cccc(-c2ccc([C@@H]3[C@H]4CN(C(=O)Cc5ccncc5)CCCCN4[C@H]3CO)cc2)c1,0,5,108*,74,3,7,13
COC(=O)C[C@H]1CC[C@@H]2NC[C@H](O)COC[C@H]2O1,5,-8,105*,15,18,-7,16
CCCC#Cc1ccc([C@H]2[C@@H](CO)N3CCCCN(C(=O)Cc4ccccn4)C[C@H]23)cc1,-11,-17,50,·,·,·,·
COC(=O)[C@@H]1[C@@H](CO)[C@@H]2Cn3c(ccc(C4=CCCC4)c3=O)[C@H]1N2CC1CCCC1,1,-29,·,·,·,·,·
OC[C@H]1[C@H]2c3ccccc3NC[C@H]2N1Cc1cccnc1,-4,-10,61,·,·,·,·
O=C(Cc1cccnc1)N1CCCCN2[C@H](CO)[C@H](c3ccc(/C=C/c4ccccc4)cc3)[C@@H]2C1,-12,8,119*,114*,102*,?,79*
SMILES,C diff growth,Pf Dd2 inh,T cruzi growth-1,T cruzi growth-2,T cruzi growth-3,3T3 cytotox,3T3 cytotox 2
CC(=O)N1[C@@H]2Cn3c(ccc(-c4cccc(C(=O)N(C)C)c4)c3=O)[C@H]1[C@@H](C(=O)O)[C@@H]2CO,2,22,·,·,·,·,·
C[C@@H]1CN([C@@H](C)CO)C(=O)c2c(c3ccccc3n2C)-c2ccccc2CO[C@@H]1CN(C)C(=O)Oc1ccccc1,-8,-9,·,·,·,·,·
O=C(C1CC1)N1C[C@@H]2N[C@H](C1)[C@@H]2c1ccc(-c2ccncc2)cc1,-6,-79,·,·,·,·,·
CN(C)C(=O)[C@@H]1[C@@H](CO)[C@@H]2Cn3c(cccc3=O)[C@H]1N2CC1CC1,-4,10,48,·,·,·,·
O=C(Cc1ccccn1)N1CCCCN2[C@H](C1)[C@@H](c1ccc(C#Cc3ccccc3)cc1)[C@@H]2CO,-18,-56,99*,105*,51,41*,104*
N#Cc1cccc(-c2ccc([C@H]3[C@H](CO)N4CCCCN(C(=O)Cc5ccncc5)C[C@@H]34)cc2)c1,3,-70,118*,100*,82,15,52*
CC=Cc1ccc2n(c1=O)C[C@H]1[C@H](CO)[C@@H](C(=O)OC)[C@@H]2N1S(=O)(=O)c1cccc(C)c1 (mixture of isomers),-1,·,107*,102*,3,0,3
O=C(Cc1ccncc1)N1CCCCN2[C@H](CO)[C@H](c3ccc(C#Cc4ccccc4F)cc3)[C@@H]2C1,-3,-28,43,·,·,·,·
O=C(Cc1cccnc1)N1CCCCN2[C@H](CO)[C@H](c3ccc(C#CC4CC4)cc3)[C@@H]2C1,-10,-17,87,·,·,·,·
CCCC#Cc1ccc([C@H]2[C@H](CO)N3CCCCN(C(=O)Cc4ccccn4)C[C@@H]23)cc1,-11,-17,49,·,·,·,·
O=C(Cc1ccccc1)N1C[C@@H]2[C@H](c3ccccc31)[C@H](CO)N2Cc1ccccc1,-6,-16,97*,101*,100*,-13,26
O=C(Cc1cccnc1)N1CCCCN2[C@H](CO)[C@H](c3ccc(C#CC4CC4)cc3)[C@H]2C1,-15,-31,-208,·,·,·,·
N#Cc1cccc(-c2ccc([C@@H]3[C@@H](CO)N4CCCCN(C(=O)Cc5ccncc5)C[C@@H]34)cc2)c1,0,10,66,·,·,·,·
